# Measured values from ChEMBL document CHEMBL1201862, “PubChem BioAssay data set” (2004).
# In all, about 56,000 […] went through this assay and about 2,900 (5.2%) were called active. Cut-off read from the data, not from the text of the source: active = GI50 up to about 1.1 µM and inactive = higher. The list is a sample of the results. Measured potencies and affinities stand elsewhere.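 Step 1: Grow cells in 96-well plates. Step 2: Expose to compound for 48 hours at 5 concentrations. Step 3: Interpolate endpoints linearly; if unreached, use highest concentration. GI50: concentration for 50% inhibition of growth.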
# Test system: SK-OV-3
# Assay: NCI tumour cell line growth inhibition, 48 h
row,Substance,GI50 [µM]
1,"[Bis(aminomethyl)tetramethylenesilane]tetrachloropaltinum(IV), CHEMBL2146189",6.97
2,"cis-Bis[[(trimethylsilyl)methyl]amino]tetrachloroplatinum(IV), CHEMBL2146191",17.6
3,"[Bis(aminomethyl)ethylmethylsilane]tetrachloroplatinum(IV), CHEMBL2146192",13.1
4,"CISPLATIN, CHEMBL11359",5.35
5,"[Bis(aminomethyl)dimethylsilane]dichloroplatinum (II), CHEMBL2146201",> 100
6,"mu-(1,7-nanodiamine-N,N')bis-(cis-aminedichloroplatimum (II)), CHEMBL2146215",64.9
7,"[Bis(aminomethyl)pentamethylenesilane]tetrachloropaltinum(IV), CHEMBL2146204",4.5
8,"[Bis(aminomethyl)dimethylsilane]tetrachloroplatinum(IV), CHEMBL2146190",12.8
9,"[Bis(aminomethyl)pentamethylenesilane]dichloropaltinum(II), CHEMBL2146202",5.12
10,"[Bis(aminomethyl)diethylsilane]tetrachloroplatinum(IV), CHEMBL2146203",1.69
11,"[Bis(aminomethyl)tetramethylenesilane]dichloropaltinum(II), CHEMBL2146205",26.2
